The values that follow come from PubChem BioAssay (EPA / NIEHS).

Active and inactive are the calls of the source. The calls were made as follows: active = hit-call score of the fitted dose curve at least 0.9, where 1 is the maximum; inactive = score below 0.9.

Read-out in this assay: X-box binding protein 1 (XBP1), XBP1 (gene 7494)
As to the kind of experiment: LTEA_HepaRG_XBP1: Life Technologies and Expression Analysis (LTEA) Assay for X-box binding protein 1 (XBP1) using HepaRG (AID 2283540). The settings on record: mRNA level, 48 h; actives raise or lower the signal. An outline of the steps: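 HepaRG, 48 h exposure, 8-pt half-log CRC top 100 uM, 0.5% DMSO vehicle, duplicates. Readout: TaqMan qRT-PCR of XBP1 mRNA, housekeeping-normalised (ACTB/GAPDH/POLR2A); bidirectional fit vs DMSO baseline.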
For `O=C(NO)C1(NS(=O)(=O)c2ccc(Oc3ccc(F)cc3)cc2)CCOCC1`, the call was inactive.

Consider `OCCNCCO`, for which the AC50 was 50 µM (active).

For `CC(C)CC(C)O` (centres undefined), the result was inactive.

In the case of `Cc1ncc([C@@H](CCCCCCc2ccc3c(n2)NCCC3)CC(=O)O)cn1`, the molecule was classed as inactive.

For the molecule `CCCCOC(=O)c1ccccc1`, the call was inactive.

Take `CC(C)CCCCCCOC(=O)C1CCCCC1C(=O)OCCCCCCC(C)C` (centres undefined): the outcome was inactive.

For the molecule `O=C(O)[C@H](O)[C@@H](O)C(=O)O`, the outcome was inactive.

Take `CCCCN1C(=O)[C@@H]([C@H](O)C2CCCCC2)NC(=O)C12CCN(Cc1ccc(Oc3ccc(C(=O)O)cc3)cc1)CC2`: the AC50 was 3.25 µM (active).

For the molecule `Cc1nccn1-c1ccc(Sc2cccc(C3(C(N)=O)CCOCC3)c2)cc1`, the AC50 was 7.33 µM (active).

For `C=CN1CCCC1=O`, the molecule was classed as inactive.

For `C[C@@H](Oc1ccc(CNC(=O)c2cccnc2Oc2ccc3c(c2)OCO3)c(F)c1)C(=O)O`, the outcome was inactive.

Turning to `CCCc1ccccc1`, the molecule was classed as inactive.

Regarding `O=C(O)c1cccc(C(=O)O)c1`, the result was inactive.

In the case of `CC(=O)c1ccccc1`, the molecule was classed as inactive.

For the molecule `CCCCCCOC(=O)CC(CC(=O)OCCCCCC)(OC(=O)CCC)C(=O)OCCCCCC`, the call was inactive.

For `CCc1ccc(O)c(C(C)(C)C)c1`, the call was inactive.

Take `O=c1[nH]cnc2c1ncn2[C@H]1CC[C@@H](CO)O1`: the molecule was classed as inactive.

In the case of `COS(C)(=O)=O`, the molecule was called inactive.

For the molecule `CCCCCCCC1CCC(=O)O1` (centres undefined), the molecule was classed as inactive.

`NC(=O)N1c2ccccc2C=Cc2ccccc21`: the result was inactive.

On to `c1ccc2cc3ccccc3cc2c1`, for which the call was inactive.

Consider `OC(CCl)CCl`, for which the outcome was inactive.

Regarding `c1ccc2ncccc2c1`, the result was inactive.

Consider `CCCOc1ccc(S(=O)(=O)N2CCN(CC)CC2)cc1-c1nc2c(CC)n(Cc3ccccn3)nc2c(=O)[nH]1`, for which the call was inactive.

A word on the AC50: it is the concentration giving half of the maximal activity seen.
